Shown are actives, neighbours in structure and some others; about 22% of the full set was active somewhere.
Measles CPE: protection of cells from measles virus | 140,000 compounds, 1.5% hits | AID 841 | Measles virus-infected cells, CPE protection, absorbance | protection (pct of control), % at 4 µM; in the data active means protection mostly above about 24%, no sharp cut-off; inactive means mostly below about 26%
CYP2C19 act: cytochrome P450 2C19 (human) activation | recombinant CYP2C19, luciferin-H EGE luminescence; active compounds read high; 0 = fully inhibited enzyme, 1 = untreated enzyme | 96,000 tested, under 10 active | AID 1025 | activation factor at 5 µM;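 active means activation factor of at least 2 at 5 µM in the primary screen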
Target sequence (P33261 whole entry, looked up): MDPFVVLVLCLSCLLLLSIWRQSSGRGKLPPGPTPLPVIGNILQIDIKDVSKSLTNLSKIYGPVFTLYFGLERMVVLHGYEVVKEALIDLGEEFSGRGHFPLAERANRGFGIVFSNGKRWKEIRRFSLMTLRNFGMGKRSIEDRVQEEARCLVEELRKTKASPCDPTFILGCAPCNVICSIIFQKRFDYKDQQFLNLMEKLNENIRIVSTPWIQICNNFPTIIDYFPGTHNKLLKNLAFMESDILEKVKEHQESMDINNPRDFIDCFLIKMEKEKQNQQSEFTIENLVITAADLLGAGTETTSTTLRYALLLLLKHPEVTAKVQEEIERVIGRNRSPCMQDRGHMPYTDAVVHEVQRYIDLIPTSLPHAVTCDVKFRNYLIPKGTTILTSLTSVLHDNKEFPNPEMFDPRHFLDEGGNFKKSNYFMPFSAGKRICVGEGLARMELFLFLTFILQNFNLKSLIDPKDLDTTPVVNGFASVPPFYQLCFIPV
CYP2C9 act: CYP2C9 (human) activation. P11712. recombinant CYP2C9, luciferin-H conversion, luminescence; active compounds read high; factor 1 = untreated enzyme, 0 = blocked. activation factor at 5 µM. 96,000 compounds, 1.4% hits. AID 1024;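 active means activation factor of 2 or more for CYP2C9 at a 5 µM dose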
CYP2C9 inh: blocks human cytochrome P450 2C9; P11712; 96,000 compounds, 20% hits; inhibition, % at 5 µM; CYP2C9 Supersomes, luciferin-H conversion, luminescence;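 active means blocking of liver enzyme CYP2C9 beyond about 50% at 5 µM, limit read from the data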
CYP2C19 inhib: inhibitors of human CYP2C19; P33261; CYP2C19 Supersomes, luciferin-H EGE luminescence, 30 min; inhibition, % at 5 µM; 96,000 compounds, 21% hits;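 active means CYP2C19 inhibition above a set limit at 5 µM in the primary screen, cut at about 50% in these data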
Large screens that a line does not name were inactive.

CCOC(=O)COc1ccsc1C(=O)OC	none
Cc1ccc(S(=O)(=O)NC2(C(=O)O)CCCCC2)cc1	CYP2C9 inh 57.0
COc1ccccc1-n1nnnc1SCc1ccccc1	CYP2C19 inhib 75
Cc1c(/C=C/C(=O)c2ccc(O)cc2)cnn1C	Measles CPE 42 (no result: CYP2C19 act, CYP2C9 act, CYP2C9 inh, CYP2C19 inhib)
CC1CN(C(=O)Nc2ccc3c(c2)OCO3)CC(C)O1 (stereo not drawn)	none
COc1ccccc1NS(=O)(=O)c1cccc(C(=O)OCC(=O)Nc2cc(C)on2)c1	none
O=C(Nc1cc(C(F)(F)F)ccc1N1CCOCC1)c1cn2ccccc2n1	CYP2C9 inh 54
Cc1ccc(NC(C)c2cc(Cl)ccc2O)cc1 (stereo not drawn)	CYP2C9 inh 98, CYP2C19 inhib 100
c1ccc(-c2nc(N3CCN(c4ccccc4)CC3)nc(-n3ccnc3)n2)cc1	Measles CPE 38, CYP2C9 inh 66, CYP2C19 inhib 52
CN(Cc1ccccc1)S(=O)(=O)c1ccc(NS(=O)(=O)Cc2ccccc2)cc1	CYP2C9 inh 94, CYP2C19 inhib 94
Cc1ccccc1N(C(=O)c1cccs1)c1nc2ccccc2s1	CYP2C9 inh 88
Nc1nc(CSc2ccccn2)nc(Nc2ccccc2)n1	CYP2C9 inh 52, CYP2C19 inhib 55
O=C(OCC#CCSc1nnc(-c2ccc(Br)cc2)o1)c1ccco1	none
CC(C)(C)NC(=O)C(c1ccco1)N(C(=O)c1csnn1)c1ccccc1 (stereo not drawn)	none
O=C(CCN1C(=O)c2ccccc2C1=O)OCn1nnc2ccccc2c1=O	none
COc1ccccc1-c1c(C#N)c(N)nc2c1CCc1ccccc1-2	none (no result: CYP2C19 act, CYP2C9 act, CYP2C9 inh, CYP2C19 inhib)
CCOC(=S)N/C(=N\S(=O)(=O)c1ccccc1)c1ccccc1	none (no result: CYP2C19 act, CYP2C9 act, CYP2C9 inh, CYP2C19 inhib)
CC1CCN(S(=O)(=O)c2ccc3ccccc3c2)CC1	CYP2C9 act 2.7, CYP2C19 inhib 83.3
COc1ccc(C)cc1NS(=O)(=O)c1cc(C)ccc1C	none
O=C(c1ccc(F)cc1)N1C2CCC1CC(O)(c1ccccc1F)C2 (stereo not drawn)	CYP2C19 inhib 53
COCCn1c(SCC(=O)Nc2cccc(OC)c2)nnc1-c1ccccc1	none
O=C(CCSCc1ccccc1F)N1CCN(c2ccccn2)CC1	CYP2C9 inh 77, CYP2C19 inhib 50
CCOC(=O)c1c(C)sc2c1N(C(=O)CN1CCOCC1)c1cc(Cl)ccc1S2	none
O=C(N1CCOCC1)C(F)(F)C(=O)N1CCOCC1	none
CCOC(=O)C(C)/C(C)=N/NC(N)=S (stereo not drawn)	none (no result: CYP2C19 act, CYP2C9 act, CYP2C9 inh, CYP2C19 inhib)
CS(=O)(=O)NCCOc1ccc(S(=O)(=O)N2CCCc3ccccc32)cc1	CYP2C9 act 2.1, CYP2C19 inhib 75.1
COCCCN1C(=O)c2ccc(C(=O)Nc3ccc(OC)cc3)cc2C1=O	none
Cc1cc(C)cc(-n2nnnc2-c2cn(C)nc2C(F)(F)F)c1	CYP2C19 inhib 75
CN1CCN(CC(C)(C)NS(=O)(=O)c2ccc(Cl)cc2)CC1	CYP2C19 inhib 95
O=C(Nc1nnc(SCc2ccc(F)cc2)s1)C1CC(=O)N(Cc2ccccc2)C1 (stereo not drawn)	none (no result: CYP2C19 act, CYP2C9 act, CYP2C9 inh, CYP2C19 inhib)
O=C(Cc1ccccc1)Nc1ccc(SC(F)F)cc1	none (no result: CYP2C19 act, CYP2C9 act, CYP2C9 inh, CYP2C19 inhib)
CCOC(=O)Cc1csc(NC(=O)CSc2nncn2C)n1	none (no result: CYP2C19 act, CYP2C9 act, CYP2C9 inh, CYP2C19 inhib)
CCCOC(=O)c1ccc(Oc2cn[nH]c2-c2ccc(OC)cc2O)cc1	CYP2C9 inh 99, CYP2C19 inhib 97
CCN(CC)S(=O)(=O)c1ccc(C(=O)N2CCN=C2SCc2cccnc2)cc1	none
CSc1cccc(NC(=O)CSc2nc3ccccc3o2)c1	CYP2C19 inhib 53.3
CC(C(=O)O)c1ccc(-c2ccccc2)c(F)c1 (stereo not drawn)	none (no result: CYP2C19 act, CYP2C9 act, CYP2C9 inh, CYP2C19 inhib)
CC1=C(C(=O)OC(C)C)C(c2cn(-c3ccccc3)nc2-c2cccs2)NC(=O)N1 (stereo not drawn)	none (no result: CYP2C19 act, CYP2C9 act, CYP2C9 inh, CYP2C19 inhib)
CCn1c(=O)c(C(=O)NCc2ccc(OC)c(OC)c2)c(O)c2ccccc21	CYP2C9 inh 95
Clc1ccc(Cn2cccc2C2=NCCO2)cc1	CYP2C19 inhib 67
COc1ccnc(Oc2ccc(F)cc2)c1C(=O)N/C=N/OCc1c(Cl)cccc1Cl	CYP2C9 inh 75, CYP2C19 inhib 52
O=C(Nc1cccc2nsnc12)c1cccnc1	none (no result: CYP2C19 act, CYP2C9 act, CYP2C9 inh, CYP2C19 inhib)
O=c1c2ccccc2c2ccccc2c(=O)n1Cc1cccnc1	none
COc1ccc(NC(=O)C(=O)NCc2ccncc2)c(OC)c1	CYP2C9 inh 70.2, CYP2C19 inhib 57.4
Cc1cccc(-n2ncc3c(NCCCO)ncnc32)c1	CYP2C9 inh 64
O=C(COC(=O)/C=C/c1ccc2c(c1)OCO2)NC1CC1	Measles CPE 26 (no result: CYP2C19 act, CYP2C9 act, CYP2C9 inh, CYP2C19 inhib)
CCOC(=O)C1(C(F)(F)F)N=C(C(F)(F)F)Nc2ccccc21 (stereo not drawn)	CYP2C9 inh 66, CYP2C19 inhib 54
COc1ccc(/C=C/C(=O)Nc2nc(C)c(C(=O)N(C)C)s2)cc1OC	none (no result: CYP2C19 act, CYP2C9 act, CYP2C9 inh, CYP2C19 inhib)
O=C(c1c(F)cccc1F)N(Cc1ccccn1)C1CCCC1	none
S=C(NCc1ccco1)N1CCN(Cc2ccc(Cl)cc2Cl)CC1	none
c1ccc(Cn2ncc3c(NCc4ccco4)ncnc32)cc1	none
O=C(O)CCCNS(=O)(=O)c1ccc(Br)s1	none
CCn1cc(Cl)c(C(=O)N2N=C3/C(=C/c4cccs4)CCCC3C2c2cccs2)n1 (stereo not drawn)	none (no result: CYP2C19 act, CYP2C9 act, CYP2C9 inh, CYP2C19 inhib)
CCOC(=O)c1[nH]c2ccccc2c1NC(=O)C1CCCCC1	none (no result: CYP2C19 act, CYP2C9 act, CYP2C9 inh, CYP2C19 inhib)
COc1ccc(OC)c(NC(=O)Cn2cc(C#N)c3cc(Br)ccc32)c1	CYP2C9 inh 99, CYP2C19 inhib 93
COc1cc2c(cc1NC(=O)c1ccncc1)oc1ccccc12	CYP2C9 inh 91, CYP2C19 inhib 58
O=C(Nc1ccccc1C1CC1)c1cccs1	none
CCCCOC(=O)C1=C(C)NC2=C(C(=O)CCC2)C1c1cc(OC)ccc1OC (stereo not drawn)	CYP2C9 inh 85, CYP2C19 inhib 63
COCC(C)n1c(SCC(=O)NC(=O)Nc2ccc3c(c2)OCCO3)nc2ccccc2c1=O (stereo not drawn)	CYP2C9 inh 78.0, CYP2C19 inhib 52.1
CCO/C=N/c1c(C#N)c2c(c(=S)n1C)COC(C)(C)C2	CYP2C19 inhib 66.3
O=C(Cn1nnc(-c2cccc(C(F)(F)F)c2)n1)NC1CCCC1	CYP2C9 act 2.5
COc1ccc(S(=O)(=O)N2CCCC(C(=O)NCc3ccco3)C2)cc1Cl (stereo not drawn)	none
Cc1cc(C)c2cc3c(N)c(C(=O)N4CCc5ccccc5C4)sc3nc2c1	none
COCCCNC(=O)CC(NCCCOC)C(=O)O (stereo not drawn)	none (no result: CYP2C19 act, CYP2C9 act, CYP2C9 inh, CYP2C19 inhib)
COC(=O)Cc1cc(OC)c(OC)cc1Cc1cc(OC)c(OC)cc1CC(=O)OC	CYP2C19 inhib 87.5
CCN1C(=O)CC(c2ccco2)Sc2ccccc21 (stereo not drawn)	CYP2C19 inhib 53

Source: PubChem BioAssay (several laboratories)
